A number with no mark means an inactive call.

Sequence of UniProt Q9UPT9 (Q9UPT9 whole entry): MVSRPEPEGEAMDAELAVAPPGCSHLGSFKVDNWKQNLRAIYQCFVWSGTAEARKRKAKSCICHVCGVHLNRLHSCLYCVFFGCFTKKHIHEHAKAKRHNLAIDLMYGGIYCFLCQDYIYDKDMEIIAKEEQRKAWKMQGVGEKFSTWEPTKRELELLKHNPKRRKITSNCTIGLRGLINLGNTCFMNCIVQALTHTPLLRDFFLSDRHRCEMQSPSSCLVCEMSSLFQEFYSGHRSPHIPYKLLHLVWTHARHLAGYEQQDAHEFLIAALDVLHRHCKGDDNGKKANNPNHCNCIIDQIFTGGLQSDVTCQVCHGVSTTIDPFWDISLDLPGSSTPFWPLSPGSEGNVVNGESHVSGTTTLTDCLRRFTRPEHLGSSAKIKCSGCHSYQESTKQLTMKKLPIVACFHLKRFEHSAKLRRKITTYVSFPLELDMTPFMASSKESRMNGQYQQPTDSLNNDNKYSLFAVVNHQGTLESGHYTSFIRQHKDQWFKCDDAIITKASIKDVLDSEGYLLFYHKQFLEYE
Sequence of UniProt Q01804 (Q01804 whole entry): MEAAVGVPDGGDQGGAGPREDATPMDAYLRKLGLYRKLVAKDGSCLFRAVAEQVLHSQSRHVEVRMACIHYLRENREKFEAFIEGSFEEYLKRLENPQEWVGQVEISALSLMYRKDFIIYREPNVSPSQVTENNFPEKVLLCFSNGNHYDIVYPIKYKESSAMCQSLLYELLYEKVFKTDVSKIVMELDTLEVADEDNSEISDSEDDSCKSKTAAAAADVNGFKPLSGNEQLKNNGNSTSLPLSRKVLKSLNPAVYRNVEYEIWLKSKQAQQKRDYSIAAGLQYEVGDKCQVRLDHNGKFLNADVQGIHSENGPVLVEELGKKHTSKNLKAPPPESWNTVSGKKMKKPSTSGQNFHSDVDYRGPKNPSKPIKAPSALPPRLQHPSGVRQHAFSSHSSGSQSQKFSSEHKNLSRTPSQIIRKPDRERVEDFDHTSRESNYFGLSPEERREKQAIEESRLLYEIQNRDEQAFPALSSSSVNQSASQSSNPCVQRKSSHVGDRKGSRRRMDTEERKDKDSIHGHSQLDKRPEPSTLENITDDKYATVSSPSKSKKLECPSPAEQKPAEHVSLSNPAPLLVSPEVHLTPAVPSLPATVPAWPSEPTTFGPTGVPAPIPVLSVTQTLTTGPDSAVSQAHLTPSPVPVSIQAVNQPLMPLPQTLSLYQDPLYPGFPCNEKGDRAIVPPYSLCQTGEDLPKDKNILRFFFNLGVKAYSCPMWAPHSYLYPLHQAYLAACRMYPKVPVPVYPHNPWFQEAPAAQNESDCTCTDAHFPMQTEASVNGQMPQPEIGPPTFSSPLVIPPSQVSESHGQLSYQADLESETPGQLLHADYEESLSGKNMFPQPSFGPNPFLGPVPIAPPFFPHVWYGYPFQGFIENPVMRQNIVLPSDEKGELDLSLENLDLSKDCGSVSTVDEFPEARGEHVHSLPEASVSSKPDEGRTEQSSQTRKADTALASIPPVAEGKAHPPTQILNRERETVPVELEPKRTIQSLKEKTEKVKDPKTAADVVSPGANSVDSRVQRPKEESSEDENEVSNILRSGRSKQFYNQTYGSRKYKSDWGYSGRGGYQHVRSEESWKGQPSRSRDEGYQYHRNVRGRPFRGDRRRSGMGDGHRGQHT
Sequence of UniProt Q9UGI0 (Q9UGI0 whole entry): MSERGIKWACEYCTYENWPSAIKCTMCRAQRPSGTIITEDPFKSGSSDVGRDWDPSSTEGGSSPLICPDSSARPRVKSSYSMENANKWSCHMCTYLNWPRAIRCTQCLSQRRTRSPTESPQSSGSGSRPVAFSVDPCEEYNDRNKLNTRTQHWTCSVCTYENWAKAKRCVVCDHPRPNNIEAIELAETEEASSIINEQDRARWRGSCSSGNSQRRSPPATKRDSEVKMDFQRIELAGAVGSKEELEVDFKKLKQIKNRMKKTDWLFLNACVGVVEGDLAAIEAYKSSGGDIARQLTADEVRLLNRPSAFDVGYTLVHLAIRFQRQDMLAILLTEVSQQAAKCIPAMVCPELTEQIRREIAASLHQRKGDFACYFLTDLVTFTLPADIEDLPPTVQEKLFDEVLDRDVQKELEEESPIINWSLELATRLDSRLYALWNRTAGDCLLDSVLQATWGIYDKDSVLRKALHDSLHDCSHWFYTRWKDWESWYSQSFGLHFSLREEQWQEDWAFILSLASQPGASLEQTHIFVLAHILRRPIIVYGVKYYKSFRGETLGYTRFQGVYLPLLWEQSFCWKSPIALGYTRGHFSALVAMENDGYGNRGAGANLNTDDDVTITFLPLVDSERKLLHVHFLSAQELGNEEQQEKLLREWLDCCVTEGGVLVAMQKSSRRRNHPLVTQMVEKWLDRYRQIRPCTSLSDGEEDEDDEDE
Sequence of UniProt Q5VVQ6 (Q5VVQ6 whole entry): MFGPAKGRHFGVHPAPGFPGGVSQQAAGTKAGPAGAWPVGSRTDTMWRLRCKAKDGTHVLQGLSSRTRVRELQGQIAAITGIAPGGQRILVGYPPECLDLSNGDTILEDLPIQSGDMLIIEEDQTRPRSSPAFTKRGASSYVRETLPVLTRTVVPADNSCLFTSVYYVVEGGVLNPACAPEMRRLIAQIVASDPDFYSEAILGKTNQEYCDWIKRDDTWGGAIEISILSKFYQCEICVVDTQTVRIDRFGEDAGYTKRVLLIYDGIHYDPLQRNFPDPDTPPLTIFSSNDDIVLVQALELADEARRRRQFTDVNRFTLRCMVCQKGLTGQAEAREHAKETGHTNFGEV
Sequence of UniProt P54252 (P54252 whole entry): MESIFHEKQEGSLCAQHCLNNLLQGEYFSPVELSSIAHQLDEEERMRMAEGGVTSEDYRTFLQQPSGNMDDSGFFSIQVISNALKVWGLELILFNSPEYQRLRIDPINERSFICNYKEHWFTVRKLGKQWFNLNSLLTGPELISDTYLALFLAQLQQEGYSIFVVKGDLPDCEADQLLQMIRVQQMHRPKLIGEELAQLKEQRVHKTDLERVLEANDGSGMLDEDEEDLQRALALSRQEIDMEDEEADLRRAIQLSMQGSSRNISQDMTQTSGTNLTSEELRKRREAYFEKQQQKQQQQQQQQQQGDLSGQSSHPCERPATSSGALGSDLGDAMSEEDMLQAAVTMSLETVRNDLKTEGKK
Sequence of UniProt Q9P2H5 (Q9P2H5 whole entry): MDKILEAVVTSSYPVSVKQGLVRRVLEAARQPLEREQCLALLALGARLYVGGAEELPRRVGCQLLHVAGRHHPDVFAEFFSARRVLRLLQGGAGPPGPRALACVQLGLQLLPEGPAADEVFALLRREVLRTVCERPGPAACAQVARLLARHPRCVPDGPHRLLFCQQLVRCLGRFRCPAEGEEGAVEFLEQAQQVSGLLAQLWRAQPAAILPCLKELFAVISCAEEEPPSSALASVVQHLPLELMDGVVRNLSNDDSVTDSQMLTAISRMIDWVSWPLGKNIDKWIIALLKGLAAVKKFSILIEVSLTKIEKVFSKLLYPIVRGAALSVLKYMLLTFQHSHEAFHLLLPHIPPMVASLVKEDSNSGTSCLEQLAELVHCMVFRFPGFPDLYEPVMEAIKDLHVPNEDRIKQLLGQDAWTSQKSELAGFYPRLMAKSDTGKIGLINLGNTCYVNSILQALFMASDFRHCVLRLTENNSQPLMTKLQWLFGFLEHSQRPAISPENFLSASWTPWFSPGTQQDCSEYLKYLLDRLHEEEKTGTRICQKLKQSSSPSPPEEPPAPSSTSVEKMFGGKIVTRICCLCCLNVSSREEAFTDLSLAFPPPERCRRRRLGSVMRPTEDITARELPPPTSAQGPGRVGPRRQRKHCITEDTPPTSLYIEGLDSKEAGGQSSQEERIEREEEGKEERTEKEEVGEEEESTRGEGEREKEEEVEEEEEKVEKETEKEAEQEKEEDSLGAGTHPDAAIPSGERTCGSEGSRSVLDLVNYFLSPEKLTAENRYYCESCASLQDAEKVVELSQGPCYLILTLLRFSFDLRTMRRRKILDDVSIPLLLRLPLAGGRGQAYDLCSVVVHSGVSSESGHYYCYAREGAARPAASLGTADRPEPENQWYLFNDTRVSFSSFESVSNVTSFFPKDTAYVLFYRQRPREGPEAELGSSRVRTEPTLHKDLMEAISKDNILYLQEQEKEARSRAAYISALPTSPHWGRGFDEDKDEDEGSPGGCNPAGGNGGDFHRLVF
Sequence of UniProt P09936 (P09936 whole entry, looked up): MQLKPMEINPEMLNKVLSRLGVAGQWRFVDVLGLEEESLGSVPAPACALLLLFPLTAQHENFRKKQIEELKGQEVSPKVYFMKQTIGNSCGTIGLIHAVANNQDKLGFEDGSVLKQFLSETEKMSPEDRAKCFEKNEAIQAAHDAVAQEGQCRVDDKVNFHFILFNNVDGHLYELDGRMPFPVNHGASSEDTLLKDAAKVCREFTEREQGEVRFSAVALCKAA
Sequence of UniProt O00303 (O00303 whole entry): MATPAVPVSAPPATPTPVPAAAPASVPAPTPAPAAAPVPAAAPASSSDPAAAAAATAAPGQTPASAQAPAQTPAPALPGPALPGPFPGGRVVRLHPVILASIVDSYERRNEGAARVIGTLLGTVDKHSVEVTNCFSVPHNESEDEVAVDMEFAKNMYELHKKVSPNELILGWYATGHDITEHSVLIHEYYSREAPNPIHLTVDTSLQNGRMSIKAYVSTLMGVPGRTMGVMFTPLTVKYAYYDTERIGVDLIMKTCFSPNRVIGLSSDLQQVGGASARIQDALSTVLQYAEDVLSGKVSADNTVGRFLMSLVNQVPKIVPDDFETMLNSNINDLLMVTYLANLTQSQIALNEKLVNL
Sequence of UniProt P15374 (P15374 whole entry): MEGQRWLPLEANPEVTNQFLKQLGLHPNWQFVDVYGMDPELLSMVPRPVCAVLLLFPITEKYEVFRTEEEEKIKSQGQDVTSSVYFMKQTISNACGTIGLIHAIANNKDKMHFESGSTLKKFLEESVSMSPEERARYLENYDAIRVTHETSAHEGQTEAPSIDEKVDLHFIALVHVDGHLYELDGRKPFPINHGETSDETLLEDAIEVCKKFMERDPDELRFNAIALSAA

Compound in the first test: COc1cccc(CN(C)C(=O)CCl)c1
The experiment in a line: log2 ratio of Biotin-Ahx-Ub-VS probe labelling (compound/DMSO); higher = less target engagement, active = hit call of the paper (q ≤ 0.05, log2 ratio ≤ -1). As to conditions: compound concentration: 50uM; treatment time: 3 h. The method, then:
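Round 2 competitive ABPP in HEK293T lysate. Compounds were tested at 50 and 200 µM for 3 h, followed by Biotin-Ahx-Ub-VS enrichment and diaPASEF LC-MS/MS. Values are the average log2 ratio (compound/DMSO) from an unpaired t-test (n=3 treated, n=26 DMSO).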
On to USP54 (UniProt Q70EL1), for which the “log2 ratio of Biotin-Ahx-Ub-VS probe labelling” value (“log2 ratio” below) is -2.86 (active).

With USP10 (UniProt Q14694), the “log2 ratio” value was -0.177.

On to USP25 (UniProt Q9UHP3), for which the “log2 ratio” value is -1.88 (active).

As to PSMD7 (UniProt P51665), the “log2 ratio” value was 0.132.

As for EIF3F (UniProt O00303), the “log2 ratio” value was -0.14.

UCHL1 (UniProt P09936): the “log2 ratio” value was -0.0521.

Take USP22 (UniProt Q9UPT9): the “log2 ratio” value is 0.0954.

Turning to UniProt Q9P2H5, the “log2 ratio” value was -0.267.

For the target USP28 (UniProt Q96RU2), the “log2 ratio” value was -0.0726.

As to USP24 (UniProt Q9UPU5), the “log2 ratio” value was 0.0304.

USP8 (UniProt P40818): the “log2 ratio” value is -0.108.

On to USP16 (UniProt Q9Y5T5), for which the “log2 ratio” value was 0.0263.

For OTUB1 (UniProt Q96FW1), the “log2 ratio” value is -0.0418.

As for UCHL3 (UniProt P15374), the “log2 ratio” value was -0.285.

Turning to ATXN3 (UniProt P54252), the “log2 ratio” value was -0.217.

Take UniProt Q9UGI0: the “log2 ratio” value was -0.354.

Turning to YOD1 (UniProt Q5VVQ6), the “log2 ratio” value was 0.0405.

With USP34 (UniProt Q70CQ2), the “log2 ratio” value was -0.106.

Consider OTUD4 (UniProt Q01804), for which the “log2 ratio” value was -0.113.

As to UniProt Q70EL2, the “log2 ratio” value is -0.17.

Still in this test, the particulars now being: compound concentration: 200uM; treatment time: 3 h.
On to USP54 (UniProt Q70EL1), for which the “log2 ratio” value was -2.26 (active).

As for USP10 (UniProt Q14694), the “log2 ratio” value was 0.037.

Turning to USP25 (UniProt Q9UHP3), the “log2 ratio” value was -0.899.

Turning to PSMD7 (UniProt P51665), the “log2 ratio” value is -0.458.

For EIF3F (UniProt O00303), the “log2 ratio” value is -0.0452.

Consider UCHL1 (UniProt P09936), for which the “log2 ratio” value is 0.0224.

For USP22 (UniProt Q9UPT9), the “log2 ratio” value was -0.231.

Turning to UniProt Q9P2H5, the “log2 ratio” value is -0.143.

USP28 (UniProt Q96RU2): the “log2 ratio” value is -0.646.

As to USP24 (UniProt Q9UPU5), the “log2 ratio” value was -0.88.

USP8 (UniProt P40818): the “log2 ratio” value was -0.0766.

Take USP16 (UniProt Q9Y5T5): the “log2 ratio” value is -0.213.

Take OTUB1 (UniProt Q96FW1): the “log2 ratio” value is 0.0222.

On to UCHL3 (UniProt P15374), for which the “log2 ratio” value was -0.275.

As to ATXN3 (UniProt P54252), the “log2 ratio” value was -0.786.

Regarding UniProt Q9UGI0, the “log2 ratio” value was -0.0472.

Take YOD1 (UniProt Q5VVQ6): the “log2 ratio” value was -0.24.

Take USP34 (UniProt Q70CQ2): the “log2 ratio” value was -0.024.

As to OTUD4 (UniProt Q01804), the “log2 ratio” value is -0.21.

UniProt Q70EL2: the “log2 ratio” value is -1.02 (active).

(Values after the supplement of paper PMC11732987, “Enantioselective OTUD7B fragment discovery through chemoproteomics screening and high-throughput optimisation” (Communications Chemistry, 2025).)
